ELG1 genotox – inducers of genotoxicity in HEK293T ELG1-luciferase cells; HEK293T ELG1-luciferase reporter, luminescence, 16 h; Potency, µM (titrated, usually from 46 µM), for the others: at the top dose activity change, positive = activation, usual class: activators; 1.3% of 330,000 active; also: % of control where 0% means no effect; nearly all actives have a fitted effect of over 60% in size
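HEK293T cells expressing luciferase-tagged ELG1 were treated with compound or DMSO for 16 hr at 37°C. Luciferase activity was then read after 30 min with ONE-Glo at room temperature; rising signal flags genetic stress.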
FLuc modulator – counter-screen for miR-21 project: firefly luciferase inhibitors or activators; 6.9% of 360,000 active; Potency, µM (titrated, usually from 57.5 µM), without a hit: at the top dose activity change, negative = inhibition, most hits filed as inhibitors; P08659; purified FLuc, Km substrates, luminescence inhibition;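 also: plate controls were vehicle for no effect and reference inhibitor for full effect; nearly all actives have a fitted effect of over 55% in size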
Target sequence (P08659 whole entry, looked up): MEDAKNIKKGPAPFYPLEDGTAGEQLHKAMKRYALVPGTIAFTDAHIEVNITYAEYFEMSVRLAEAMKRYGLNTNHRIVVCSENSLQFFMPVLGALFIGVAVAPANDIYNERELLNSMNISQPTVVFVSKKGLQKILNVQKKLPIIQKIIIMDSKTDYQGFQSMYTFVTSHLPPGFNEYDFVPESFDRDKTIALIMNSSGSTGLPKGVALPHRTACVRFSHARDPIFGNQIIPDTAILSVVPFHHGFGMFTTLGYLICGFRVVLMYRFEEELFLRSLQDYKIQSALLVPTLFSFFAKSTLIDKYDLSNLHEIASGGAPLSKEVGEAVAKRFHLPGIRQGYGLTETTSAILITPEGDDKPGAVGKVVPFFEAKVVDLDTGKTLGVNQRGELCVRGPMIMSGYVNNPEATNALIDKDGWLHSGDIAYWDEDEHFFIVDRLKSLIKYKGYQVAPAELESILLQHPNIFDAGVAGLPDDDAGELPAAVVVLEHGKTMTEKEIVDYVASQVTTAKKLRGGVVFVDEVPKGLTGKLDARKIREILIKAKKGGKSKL
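Biochemical qHTS of compounds, final roughly 60 µM downward over six points, against 10 nM purified firefly luciferase using Km concentrations of substrates (10 uM D-luciferin, 10 uM ATP) in Tris acetate pH 7.5 buffer; luminescence output.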
KinaseGlo FLuc – blocks Kinase-Glo luciferase, a counter-screen artifact. Potency, µM (top dose mostly 38.3 µM), inactives show at the top dose activity change, negative = inhibition, hits mostly inhibitors. Kinase-Glo luciferase, ATP luminescence, 8 min. 0.28% of 200,000 active. AID 1379. Q27757; also: % is scaled to controls: 0 for no effect and ±100 for the full control effect; nearly all actives have a fitted effect of over 60% in size
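Compound is pinned into ATP-containing buffer (10 uM ATP, imidazole pH 7.2, 7 mM MgCl2). Kinase-Glo luciferase reagent is then added. Light output is recorded following an 8-min room-temperature incubation.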
Rab9 prom act – activates the Rab9 promoter; Huh7 Rab9 promoter-luciferase reporter, luminescence, 24 h; Potency, µM (doses to about 9.22 µM), inactives show at the top dose activation, negative = inhibition, usual class: activators; 2.8% of 320,000 active; also: % of control where 0% means no effect; nearly all actives have a fitted effect of over 60% in size
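Rab9 promoter-driven luciferase in stably transfected Huh7 cells; 1500 cells/well rested 2 h, exposed to compound in DMSO for 24 h at 37 °C, 5% CO2. Luminescence read 10 min after adding luciferase reagent at ambient temperature.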
SMN2 splice enh – SMN2 splice variant enhancement; HEK293 SMN2-luciferase splicing reporter, luminescence, 30-36 h; Potency, µM (top dose mostly 46.1 µM), without a hit: at the highest dose activity change, positive = activation, most hits filed as activators; AID 1458; 2.8% of 210,000 active; also: % of control where 0% means no effect; nearly all actives have a fitted effect of over 55% in size
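HEK293 cells carry an SMN2 […]–luciferase reporter in which exon 7 inclusion puts luciferase in frame. Cells were plated 10-12 h before compound addition, then incubated 30-36 h at 37C. ONE-Glo luminescence was read; sodium butyrate at 4.5 mM final served as control.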
NPC1 prom act – NPC1 promoter activation. Huh7 NPC1 promoter luciferase reporter, 24 h. Potency, µM (highest dose often 9.22 µM), for inactives: at the highest dose activation, hits mostly activators. 2.4% of 320,000 active. AID 485313; also: % of control where 0% means no effect; nearly all actives have a fitted effect of over 60% in size
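Huh7 cells stably carrying NPC1 promoter–luciferase, plated in Opti-MEM with 10% FBS for 2 h, were exposed to compound in DMSO for 24 h at 37 °C; luciferase reagent was added for 10 min and luminescence read.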
Active calls of the source: *; [ ] = dose if it differs, or a comment. Compounds with a hit are over-represented: about 7.5% of the library has one in this group of screens. Calls follow the shape of the dose curve; as a rule, active = well fitted curve in the direction sought with a large enough effect; inconclusive = small, poorly fitted or top-dose-only effect, or another doubt; inactive = no such curve, though single readings can be large; an effect the other way counts as inactive or inconclusive. Potency is read from the fitted curve at half-maximal effect.

`Cc1nn(-c2ccccc2)c(Cl)c1/C=N/NC(=O)CNC(=O)c1ccccc1Cl` gave ELG1 genotox -2.5%, FLuc modulator 19µM*, KinaseGlo FLuc -0.2%, Rab9 prom act 7.4%, SMN2 splice enh 3.9% and NPC1 prom act 6.1%.
CC(Oc1ccccc1)C(=O)Nc1cccc(-c2nc3ccccc3[nH]2)c1 (stereo not drawn) was read as ELG1 genotox -4.5%, FLuc modulator 12µM*, Rab9 prom act -0.5% and NPC1 prom act -0.4%.
Screening O=c1c2ccccc2nc(/C=C/c2c[nH]c3ccccc23)n1CCO returned ELG1 genotox 11.9%, FLuc modulator 10.7µM*, KinaseGlo FLuc 5.0%, Rab9 prom act inconclusive and NPC1 prom act inconclusive.
Screening N#Cc1ccccc1NC(=O)c1ccc2c(c1)OCCO2 returned ELG1 genotox inconclusive, FLuc modulator 21.3µM*, Rab9 prom act inconclusive and NPC1 prom act inconclusive.
For Cc1ccc(NC(=S)NNC(=O)Nc2ccccc2)cc1 the results were ELG1 genotox inconclusive, FLuc modulator 2.39µM*, KinaseGlo FLuc -7.9%, Rab9 prom act 3.16µM*, SMN2 splice enh 12.6µM* and NPC1 prom act inconclusive.
Screening COc1cccc(C(=O)Nc2ccc3c(c2)n(C)c(=O)n3C)c1 returned ELG1 genotox inconclusive, FLuc modulator inconclusive, Rab9 prom act 11.6% and NPC1 prom act -0.1%.
Screening Cc1cc(-c2n[nH]c(=S)n2/N=C/C(Cl)=C/c2ccccc2)n[nH]1 returned ELG1 genotox inconclusive, FLuc modulator -0.6%, KinaseGlo FLuc 1.8%, Rab9 prom act inconclusive, SMN2 splice enh inconclusive and NPC1 prom act 25.6%.
For N[C@@](C(=O)O)(c1ccc(P(=O)(O)O)cc1)C1CC1 the results were KinaseGlo FLuc 2.4%.
C/C(=N/NC(=O)c1ccc2c(c1)OCO2)c1cccc([N+](=O)[O-])c1 was read as ELG1 genotox 8.2µM*, FLuc modulator 6.01µM*, Rab9 prom act 2.24µM* and NPC1 prom act 2µM*.
Cc1nc2sc(C(=O)Nc3ccccc3Cc3ccccc3)c(C)c2c(=O)[nH]1 was read as ELG1 genotox 16.2%, FLuc modulator -2.9%, Rab9 prom act -3.5% and NPC1 prom act -0.8%.
COc1ccc(N/C(C)=C/C(=S)Nc2ccccc2)cc1 was read as ELG1 genotox 12.2%, FLuc modulator 10.7µM*, KinaseGlo FLuc -0.9%, Rab9 prom act 2.3%, SMN2 splice enh 11.5% and NPC1 prom act 2.2%.
Screening Cc1ccc(OCc2cc(C(=O)N(C)CC3CCOCC3)no2)cc1C returned ELG1 genotox inconclusive, FLuc modulator 12µM*, Rab9 prom act 3.16µM* and NPC1 prom act 2.82µM*.
For Cc1cc(C(=O)OCC(=O)c2ccc(Br)s2)c(C)o1 the results were ELG1 genotox 2.9%, FLuc modulator inconclusive, KinaseGlo FLuc -1.2%, Rab9 prom act 7.0%, SMN2 splice enh 5.6% and NPC1 prom act 2.2%.
Cc1cc(NC(=O)Nc2ccccc2Cl)no1 was read as ELG1 genotox 7.5%, FLuc modulator 15.1µM*, Rab9 prom act 27.7% and NPC1 prom act 19.3%.
Screening Cc1ccc(C(O)c2nc3ccccc3n2C(C)C)cc1 (stereo not drawn) returned ELG1 genotox -1.1%, FLuc modulator -3.1%, KinaseGlo FLuc 4.6%, Rab9 prom act -2.9%, SMN2 splice enh -7.2% and NPC1 prom act -2.2%.
For O=C(Cc1cccs1)Nc1cccc(-c2nc3ccccc3o2)c1 the results were ELG1 genotox 0.5%, FLuc modulator -6.5%, KinaseGlo FLuc -0.4%, Rab9 prom act -2.6%, SMN2 splice enh -5.6% and NPC1 prom act -1.4%.
`CCOc1ccccc1/C=N/Nc1ccccc1[N+](=O)[O-]` gave ELG1 genotox 5.0%, FLuc modulator inconclusive, Rab9 prom act 3.55µM* and NPC1 prom act inconclusive.
For CCOC(=O)c1cnn(-c2ccccn2)c1N the results were ELG1 genotox inconclusive, FLuc modulator 21.3µM*, KinaseGlo FLuc -11.7%, Rab9 prom act 3.98µM* and NPC1 prom act 3.98µM*.
`CCSc1nnc(NC(=O)c2cccnc2Cl)s1` gave ELG1 genotox inconclusive, FLuc modulator inconclusive, KinaseGlo FLuc -0.8%, Rab9 prom act 11.2%, SMN2 splice enh 17.8µM* and NPC1 prom act 17.8%.
Screening CN(C)c1cccc(C(=O)NC2CCCCCC2)c1 returned ELG1 genotox 18.4µM*, FLuc modulator 13.5µM*, KinaseGlo FLuc -0.6%, Rab9 prom act 3.16µM*, SMN2 splice enh 12.6µM* and NPC1 prom act inconclusive.
For CCn1c(C)c(C)c2cc(C(=O)NC3CCCCCC3)ccc21 the results were ELG1 genotox 8.5%, FLuc modulator 12µM*, Rab9 prom act inconclusive and NPC1 prom act 15.7%.
Screening Cc1nc2ccn(Cc3cccs3)c(=O)c2cc1C(=O)Nc1ccccc1 returned FLuc modulator -3.1%.
For O=[N+]([O-])c1ccc2oc(-c3ccccc3)nc2c1 the results were ELG1 genotox inconclusive, FLuc modulator inconclusive, KinaseGlo FLuc -12.8%, Rab9 prom act 2.24µM*, SMN2 splice enh 15.8µM* and NPC1 prom act inconclusive.
`Cc1ccc(NC(=O)C2OCCc3ccccc32)cc1` (stereo not drawn) gave ELG1 genotox 6.7%, FLuc modulator inconclusive, KinaseGlo FLuc -1.4%, Rab9 prom act 5.3% and NPC1 prom act 21.4%.
`O=C(CSc1nnc(NC(=O)c2ccccc2Cl)s1)NC1CC1` gave ELG1 genotox 16.9%, FLuc modulator 12µM*, Rab9 prom act 4.47µM* and NPC1 prom act inconclusive.
Screening O=C(c1ccc(F)cc1)n1ccc(-c2cnc(-c3ccccc3)s2)n1 returned ELG1 genotox 0.82µM*, FLuc modulator inconclusive, KinaseGlo FLuc -0.9%, Rab9 prom act 0.708µM*, SMN2 splice enh 12.6µM* and NPC1 prom act 1µM*.
COc1ccc(/C=C2\SC(=S)N(CC(=O)N(C)C3CCS(=O)(=O)C3)C2=O)cc1 (stereo not drawn) was read as ELG1 genotox 3.5%, FLuc modulator 19µM*, Rab9 prom act -0.3% and NPC1 prom act 13.4%.
